Laboratory results: article PMC7862700, “An all-to-all approach to the identification of sequence-specific readers for epigenetic DNA modifications on cytosine”

Assays:
Test in all cases: DAPPL (digital affinity profiling via proximity ligation, sequencing); 10 mM Tris-HCl pH 7.5, 50 mM NaCl, 1 mM DTT, 4% glycerol, room temperature, 30 min; GST-TFs on glutathione beads, 16-mer random dsDNA library, 0.1% formaldehyde crosslink after washing; high values mean tight binding
Conditions in all cases: protein: recombinant; tags: N-terminal GST; dsDNA, one strand shown
FLI1 = molecular target: T1, FLI1 (Homo sapiens, UniProt Q01543 1-452)
T1 sequence: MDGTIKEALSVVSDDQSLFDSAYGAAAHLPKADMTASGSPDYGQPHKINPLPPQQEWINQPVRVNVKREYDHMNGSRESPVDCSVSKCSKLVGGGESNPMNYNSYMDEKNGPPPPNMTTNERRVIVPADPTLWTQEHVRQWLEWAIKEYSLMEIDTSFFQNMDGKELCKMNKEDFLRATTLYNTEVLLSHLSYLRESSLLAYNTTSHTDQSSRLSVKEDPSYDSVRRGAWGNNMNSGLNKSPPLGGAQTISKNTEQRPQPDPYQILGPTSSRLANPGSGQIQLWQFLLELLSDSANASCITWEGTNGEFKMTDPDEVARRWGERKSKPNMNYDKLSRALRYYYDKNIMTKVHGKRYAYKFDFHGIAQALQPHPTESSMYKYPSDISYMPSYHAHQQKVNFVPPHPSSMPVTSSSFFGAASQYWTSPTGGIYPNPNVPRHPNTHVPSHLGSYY
Procedure, shortened: (§1)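 Human transcription factors carrying a GST fusion were produced in yeast, bound to glutathione beads, tagged with DNA barcodes and pooled together with a tag-only sample. Each pool was held with 200 nmole of a random double-stranded 16-mer DNA library in Tris/NaCl/DTT/glycerol buffer for 30 min at room temperature, then washed, crosslinked in 0.1% formaldehyde, proximity-ligated with BsaI/T4 ligase (1 h, 37 °C), PCR-amplified and sequenced on an Illumina NextSeq500. Binding signal is the read frequency of each hexamer for a given factor divided by its frequency in the tag-only sample.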

ELK1 = molecular target: T2, ELK1 (Homo sapiens, UniProt P19419 1-428)
T2 sequence: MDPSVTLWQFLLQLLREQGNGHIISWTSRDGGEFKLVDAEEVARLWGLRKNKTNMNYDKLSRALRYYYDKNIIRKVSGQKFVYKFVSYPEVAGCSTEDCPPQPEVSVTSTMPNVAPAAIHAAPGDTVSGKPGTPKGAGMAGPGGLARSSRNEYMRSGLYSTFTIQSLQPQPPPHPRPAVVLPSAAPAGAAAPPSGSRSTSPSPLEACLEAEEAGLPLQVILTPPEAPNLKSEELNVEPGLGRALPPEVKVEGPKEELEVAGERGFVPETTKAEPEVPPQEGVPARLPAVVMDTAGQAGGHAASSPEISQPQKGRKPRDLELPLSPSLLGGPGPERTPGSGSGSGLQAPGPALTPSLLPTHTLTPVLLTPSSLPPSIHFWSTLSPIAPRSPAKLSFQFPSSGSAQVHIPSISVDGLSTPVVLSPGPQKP
Procedure, shortened: as §1

GABPA = molecular target: T3, GABPA (Homo sapiens, UniProt Q06546 1-454)
T3 sequence: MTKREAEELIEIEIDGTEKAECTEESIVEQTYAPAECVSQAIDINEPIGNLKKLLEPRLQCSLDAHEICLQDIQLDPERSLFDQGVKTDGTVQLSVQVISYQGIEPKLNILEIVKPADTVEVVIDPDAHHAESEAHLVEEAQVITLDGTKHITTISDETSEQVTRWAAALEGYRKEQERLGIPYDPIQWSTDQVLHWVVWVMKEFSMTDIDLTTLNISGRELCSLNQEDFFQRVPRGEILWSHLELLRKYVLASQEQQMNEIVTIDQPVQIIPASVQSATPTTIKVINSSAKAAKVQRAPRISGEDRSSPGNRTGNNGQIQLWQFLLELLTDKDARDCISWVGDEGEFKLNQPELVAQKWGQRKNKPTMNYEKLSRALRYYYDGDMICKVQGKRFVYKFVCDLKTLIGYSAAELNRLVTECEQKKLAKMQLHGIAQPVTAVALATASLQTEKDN
Procedure, shortened: as §1

ERG = molecular target: T4, ERG (Homo sapiens, UniProt P11308 1-479)
T4 sequence: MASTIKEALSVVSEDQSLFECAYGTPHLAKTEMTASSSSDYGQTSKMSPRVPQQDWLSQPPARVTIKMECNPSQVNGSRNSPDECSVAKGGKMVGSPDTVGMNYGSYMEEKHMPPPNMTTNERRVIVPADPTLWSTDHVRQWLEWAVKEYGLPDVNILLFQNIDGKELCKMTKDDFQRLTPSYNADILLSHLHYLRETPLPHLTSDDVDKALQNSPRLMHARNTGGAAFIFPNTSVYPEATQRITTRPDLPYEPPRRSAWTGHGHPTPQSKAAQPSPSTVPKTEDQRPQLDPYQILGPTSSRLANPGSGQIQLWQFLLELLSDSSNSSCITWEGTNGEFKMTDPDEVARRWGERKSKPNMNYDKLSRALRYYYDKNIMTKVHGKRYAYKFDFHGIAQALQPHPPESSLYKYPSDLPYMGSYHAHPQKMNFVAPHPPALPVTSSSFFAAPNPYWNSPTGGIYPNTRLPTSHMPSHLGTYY
Procedure, shortened: as §1

ELF1 = ELF1 (Homo sapiens, UniProt P32519 1-619)
Chain of ELF1 (P32519 whole entry): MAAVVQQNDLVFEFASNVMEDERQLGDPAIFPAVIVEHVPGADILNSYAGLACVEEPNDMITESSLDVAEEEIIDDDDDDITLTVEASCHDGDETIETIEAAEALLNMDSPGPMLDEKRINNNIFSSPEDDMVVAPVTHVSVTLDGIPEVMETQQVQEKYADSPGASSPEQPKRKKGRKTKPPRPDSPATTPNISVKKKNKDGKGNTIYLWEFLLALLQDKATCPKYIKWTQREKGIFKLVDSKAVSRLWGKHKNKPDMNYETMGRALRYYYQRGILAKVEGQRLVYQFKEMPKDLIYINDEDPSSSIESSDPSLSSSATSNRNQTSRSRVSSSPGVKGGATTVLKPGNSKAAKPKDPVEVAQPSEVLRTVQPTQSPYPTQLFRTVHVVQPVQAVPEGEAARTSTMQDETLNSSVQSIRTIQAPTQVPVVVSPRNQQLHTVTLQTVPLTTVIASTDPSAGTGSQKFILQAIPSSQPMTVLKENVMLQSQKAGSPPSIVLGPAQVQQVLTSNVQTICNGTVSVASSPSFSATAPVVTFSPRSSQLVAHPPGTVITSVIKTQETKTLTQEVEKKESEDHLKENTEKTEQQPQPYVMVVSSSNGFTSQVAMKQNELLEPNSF
Procedure, shortened: as §1

EHF = molecular target: T5, EHF (Homo sapiens, UniProt Q9NZC4 1-300)
T5 sequence: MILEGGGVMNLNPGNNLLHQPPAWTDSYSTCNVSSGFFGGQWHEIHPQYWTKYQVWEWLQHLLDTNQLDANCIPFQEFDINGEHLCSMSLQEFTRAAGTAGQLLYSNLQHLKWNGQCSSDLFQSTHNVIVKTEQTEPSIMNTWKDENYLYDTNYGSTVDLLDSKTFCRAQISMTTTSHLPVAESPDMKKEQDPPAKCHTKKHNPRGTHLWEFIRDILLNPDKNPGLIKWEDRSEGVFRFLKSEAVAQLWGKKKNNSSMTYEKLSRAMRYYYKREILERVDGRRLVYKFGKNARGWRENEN
Procedure, shortened: as §1

SPI1 = SPI1 (Homo sapiens, UniProt P17947 1-270)
Procedure, shortened: as §1

SPIB = SPIB (Homo sapiens, UniProt Q01892 1-262)
Chain of SPIB (Q01892 whole entry): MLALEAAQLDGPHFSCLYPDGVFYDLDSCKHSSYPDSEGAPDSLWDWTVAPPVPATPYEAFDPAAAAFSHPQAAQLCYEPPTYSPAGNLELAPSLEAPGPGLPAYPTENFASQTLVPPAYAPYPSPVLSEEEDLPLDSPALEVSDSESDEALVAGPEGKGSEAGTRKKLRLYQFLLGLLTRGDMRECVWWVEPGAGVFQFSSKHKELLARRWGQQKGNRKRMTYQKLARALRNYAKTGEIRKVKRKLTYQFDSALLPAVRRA
Procedure, shortened: as §1

ELK3 = molecular target: T6, ELK3 (Homo sapiens, UniProt P41970 1-407)
T6 sequence: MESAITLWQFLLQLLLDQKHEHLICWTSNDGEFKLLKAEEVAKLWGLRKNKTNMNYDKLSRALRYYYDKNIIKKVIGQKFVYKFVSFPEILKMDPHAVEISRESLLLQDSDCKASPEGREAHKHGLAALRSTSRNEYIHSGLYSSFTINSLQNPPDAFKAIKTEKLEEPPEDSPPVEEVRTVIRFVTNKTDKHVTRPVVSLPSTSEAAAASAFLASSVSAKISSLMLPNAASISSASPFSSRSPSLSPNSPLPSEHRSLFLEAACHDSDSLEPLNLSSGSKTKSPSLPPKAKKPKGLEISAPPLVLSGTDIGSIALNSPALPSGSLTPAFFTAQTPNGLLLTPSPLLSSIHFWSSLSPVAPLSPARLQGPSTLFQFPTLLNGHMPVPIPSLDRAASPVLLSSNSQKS
Procedure, shortened: as §1

## CGTTCG
FLI1
  binding signal: 1.15 fold enrichment (6-mer frequency, TF over GST control)
ELK1
  binding signal: 1.14 fold enrichment (6-mer frequency, TF over GST control)
GABPA
  binding signal: 1.23 fold enrichment (6-mer frequency, TF over GST control)
ERG
  binding signal: 1.17 fold enrichment (6-mer frequency, TF over GST control)
ELF1
  binding signal: 1.22 fold enrichment (6-mer frequency, TF over GST control)
EHF
  binding signal: 1.25 fold enrichment (6-mer frequency, TF over GST control)
SPI1
  binding signal: 1.1 fold enrichment (6-mer frequency, TF over GST control)
SPIB
  binding signal: 1.14 fold enrichment (6-mer frequency, TF over GST control)
ELK3
  binding signal: 1.24 fold enrichment (6-mer frequency, TF over GST control)
